DT40 TDP1 no CPT – qHTS for Inhibitors of human tyrosyl-DNA phosphodiesterase 1 (TDP1): qHTS in cells in absence of CPT; DT40 Tdp1-/- hTDP1 cells, no CPT, ATP luminescence, 48 h; hit rate 15% among 420,000; Potency, µM (titrated, usually from 46.2 µM), for inactives: at the top dose activity change, negative = growth inhibition, actives largely listed as inhibitors; also: potency is read from the fitted curve at half-maximal effect; nearly all actives have a fitted effect of over 55% in size
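Growth of hTDP1-complemented DT40 Tdp1-knockout cells is measured by ATP luminescence after at least 48 hr compound exposure at 37 °C, with DMSO substituting for the 20 nM CPT used in the parallel screen.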
HT1080-NT tox – kills 2HG-producing HT-1080-NT fibrosarcoma cells; HT-1080-NT fibrosarcoma viability, CellTiter-Glo ATP luminescence, 48 h; hit rate 1.6% among 360,000; Potency, µM (highest dose often 46.1 µM), for inactives: top-dose activity, negative = less viability, usual class: cytotoxic;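 also: NT is the 2HG producing partner of a matched IDH1 knockdown line; potency is read from the fitted curve at half-maximal effect; 0% = DMSO-treated cells and -100% = media-only wells without cells; nearly all actives have a fitted effect of over 55% in size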
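A 48-hour cytotoxicity screen used HT-1080-NT cells plated 2 hours before compound delivery. ATP-based CellTiter-Glo luminescence measured viability, normalized to DMSO and no-cell controls.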
HT1080 IDH1KD tx – HT-1080 IDH1 knockdown cell toxicity (counter line); HT-1080 IDH1 knockdown viability, ATP luminescence, 48 h; Potency, µM (doses to about 46.1 µM), without a hit: top-dose activity, negative = toxicity, most hits filed as cytotoxic; hit rate 2% among 360,000;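 also: potency is read from the fitted curve at half-maximal effect; 0% = DMSO wells and -100% = cell-free medium wells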
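CellTiter-Glo luminescence after 48 h compound exposure at 37 degrees C of IDH1-knockdown HT-1080 cells in 5% FBS RPMI. %Activity scaled between DMSO wells and cell-free media wells, with curves fitted and assigned curve classes.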
TDP1 cell CPT – growth inhibition of DT40 Tdp1-/-;hTDP1 cells with camptothecin (screen for TDP1 inhibitors); chicken DT40 Tdp1-/-;hTDP1 cells + 20 nM CPT, ATP luminescence, 48 h; Potency, µM (highest dose often 46.2 µM), for the others: at the highest dose activity change, negative = growth inhibition, actives largely listed as inhibitors; hit rate 12% among 420,000; AID 686979; also: potency is read from the fitted curve at half-maximal effect; nearly all actives have a fitted effect of over 55% in size
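Chicken DT40 Tdp1-/- cells complemented with human TDP1, 400 cells/well, exposed to compounds plus 20 nM camptothecin for at least 48 h at 37 C; viability read as ATP content by CellTiter-Glo luminescence.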
IL1B secr inh – inflammasome signaling inhibition, IL-1 beta readout; THP-1 LPS/ATP IL-1B secretion, AlphaLISA, 16 h; hits give low values; activity change, % at 57.5 µM; AID 743279; hit rate 4.7% among 360,000; in the data active = activity change below about -50%; inconclusive = mostly about -30% to -49%
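Secreted IL-1B measured by AlphaLISA bead assay after 16 h compound exposure of THP-1 cells; compounds (final up to 57.5 uM) added 1 h before LPS (250 ng/mL) and ATP (1.25 mM) stimulation; lower signal means less secretion.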
Numbers without * were called inactive; i = inactive; ? = inconclusive; . = not tested or not shown; [ ] = remark or other dose. This is a sample that favours compounds with a hit; in the whole collection about 19% have one here. Unless noted, calls follow the shape of the dose curve; as a rule, active = well fitted curve in the direction sought with a large enough effect; inconclusive = small, poorly fitted or top-dose-only effect, or another doubt; inactive = no such curve, though single readings can be large; an effect the other way counts as inactive or inconclusive. Unless noted, % is scaled to controls: 0 for no effect and ±100 for the full control effect.

SMILES	DT40 TDP1 no CPT	HT1080-NT tox	HT1080 IDH1KD tx	TDP1 cell CPT	IL1B secr inh
O=S(=O)(c1ccccc1)N1CCN(c2nc(-c3cccnc3)nc3ccccc23)CC1	21µM*	-2%	-6%	?	43
CCn1c(CC(=O)Nc2ccc(OC)cc2)nnc1SCC(=O)N1CCOCC1	0%	0%	0%	4%	0
c1ccc(-c2nc(N3CCOCC3)cc(N3CCOCC3)n2)cc1	-17%	-10%	-4%	-27%	?
Cc1cccc(C(=O)N2CCC(=O)N([C@H](COCc3ccccc3)Cc3ccccc3)CC2)c1	?	-1%	-15%	?	9
CN(C)CCCn1cnc2c(c1=N)C(c1ccccc1)c1ccc3ccccc3c1O2 (stereo not drawn)	?	?	?	6.5µM*	-10
COc1cccc(-c2cnc3c(NC=O)cc(-c4ccccc4Oc4ccccc4)cn23)c1	?	?	?	?	11
C#CCOCCOCCOCCNc1nc(N2CCN(C(=O)CCCCCCCCCCNC(=O)Cn3cc(CCCCCN)nn3)CC2)nc(N2CCN(C(=O)CCCCCCCCCCNC(=O)[C@@H](CCSC)n3cc(CCO)nn3)CC2)n1	?	-12%	-15%	?	-60*
Cc1ccc(NC(=O)Nc2c(C)n(C)n(-c3ccccc3)c2=O)cc1C	23µM*	23%	18%	16µM*	13
CCCCC1=CC2=CC(=O)C(C)(OC(=O)CC)C(=O)C2=CN1c1ccc(OC)cc1 (stereo not drawn)	?	-5%	-2%	26µM*	25
CCCNC(=S)Nc1ccc(Cl)cc1Cl	-21%	0%	1%	-19%	13
Cc1ccccc1Nc1nnc(SCC(=O)Nc2ccccc2[N+](=O)[O-])s1	-18%	0%	-1%	-9%	-11
Cc1ccc(Cn2c(=N)n(CC(=O)c3ccccc3)c3ccccc32)cc1	3.7µM*	-27%	?	7.3µM*	-82*
CCn1c(=O)cc(SCC(=O)N2CCC(C)CC2)c2ccccc21	?	-3%	-26%	?	-62*
COc1ccc(-c2nnc(-c3ccccc3O)o2)cc1	10µM*	?	-9%	?	23
CCC(C)NC(=O)c1c(C)oc2nc(C)nc(N3CCOCC3)c12 (stereo not drawn)	1%	.	.	-4%	.
Cc1ccc(C)c(OCCC(=O)Nc2ccc(S(=O)(=O)N3CCCC3)cc2)c1	?	?	?	-23%	-2
CCC(C)(C)NC(=O)Cc1ccc(C)cc1	0%	-1%	-5%	2%	0
Cc1ccc(Nc2cc(C)c3ccc(O)cc3n2)cc1C	18µM*	-23%	-22%	18µM*	-18
O=C(O)C=Cc1c[nH]c2nccnc12	-10%	10%	3%	-14%	0
Cc1cc(C(C)(C)C)oc1C(=O)N(CC(=O)NC1CCCC1)c1ccc(F)cc1	16µM*	?	?	?	-24
O=C(O)c1cc(-c2cccnc2)nc2ccc(Br)cc12	22%	-1%	14%	?	36
CC(C)Cc1nn2c(=O)cc(COC(=O)c3ccccc3NC(=O)c3cccs3)nc2s1	?	.	.	-16%	.
COc1cccc(/C=C/c2onc(C)c2S(=O)(=O)N2CCC(C(=O)N3CCC(C)CC3)CC2)c1	16µM*	.	.	?	.
COc1ccc(/C=C/C(=O)Oc2ccc(C=O)cc2OC)cc1	-19%	2%	6%	-19%	0
CC(CC(=O)NCc1ccco1)S(=O)(=O)c1ccc2c(c1)CCN2C(=O)C1CC1 (stereo not drawn)	?	-26%	?	18µM*	12
SMILES	DT40 TDP1 no CPT	HT1080-NT tox	HT1080 IDH1KD tx	TDP1 cell CPT	IL1B secr inh
CCC(C)N(C(=O)CSc1nc(-c2cccs2)nc2ccccc12)C1CCS(=O)(=O)C1 (stereo not drawn)	16µM*	-23%	?	?	-83*
Cc1cc(C(=O)Nc2ccccc2-c2nc(CNC(=O)C3(C)CCCCC3)c(C)o2)c(C)o1	2%	.	.	-10%[9.04 µM]	.
O=C(Nc1nccs1)c1nc[nH]c1C(=O)NCc1ccccc1	0%	?	0.82µM*	12%	-14
CCC/C(C#Cc1ccc(N(C)C)cc1)=C1/c2ccccc2C(=O)N1c1ccccc1	16µM*	2%	1%	15µM*	4
COc1ccc(C(C)=O)cc1COC(=O)Cc1n[nH]c(=O)c2ccccc12	?	-3%	-15%	?	20
COc1ccccc1-c1cc(NC(C)=O)c2ncc(-c3ccc(S(C)(=O)=O)cc3)n2c1	?	0%	7%	?	-2
COc1ccccc1Nc1nc(N)nc(CN2CCCCC2)n1	-7%	7%	16%	1%	11
O=C(Nc1nc2n(n1)C(c1ccccc1)C=C(c1ccccc1)N2)c1ccccc1 (stereo not drawn)	18µM*	.	.	16µM*	.
COc1cc2c(cc1OC)C(C)N(C(=O)c1cc(C)on1)CC2 (stereo not drawn)	1µM*	?	1.5µM*	0.82µM*	36
CCC(=O)Nc1cc(-c2cc3ccccc3oc2=O)ccc1OC	?	-1%	8%	-27%	-18
CC(=O)c1ccc(N(CC(=O)NC2CCCCC2)C(=O)c2csnn2)cc1	?	-7%	-3%	0%	-3
O=C(NCC(c1ccco1)N1CCc2ccccc2C1)c1cccc(F)c1 (stereo not drawn)	-19%	13%	9%	-12%	3
Cc1ccc(S[C@@H](CCN2CC[C@H](C(C)(C)C)CCC2=O)c2ccccc2)cc1	?	?	?	?	-7
O=C(Nc1ccccc1)c1ccc(-c2ccccc2C(F)(F)F)o1	21µM*	-3%	0%	?	-1
COC(=O)C1=C[C@@H](C(=O)OC)[C@@H]2C3=C(C(=O)C2(C)C)[C@H](c2ccccc2)[C@@H]2C(=O)N(C)C(=O)[C@@H]2[C@@H]3C1	5%	15%	16%	-3%	-5
CC(=O)N(c1ccccc1)c1ccc([N+](=O)[O-])cc1[N+](=O)[O-]	?	-3%	-6%	-26%	12
COc1ccc(NS(=O)(=O)c2ccc(NC(=O)C(CCSC)NC(N)=O)cc2)cc1 (stereo not drawn)	31%	3%	-1%	-1%	21
CCOC(=O)c1[nH]c(C)c(C(=O)N2CCc3c([nH]c4ccccc34)C2c2ccccn2)c1C (stereo not drawn)	?	-11%	-23%	16µM*	-52*
CCCCNC(=O)CSc1cc(=O)n(C)c2ccccc12	-29%	28%	18%	-21%	-5
Cc1ccc(N=C2S/C(=C/c3cccc(OCC(=O)O)c3)C(=O)N2C)cc1C	0%	-5%	-7%	-2%	9
COCC(=O)Nc1cc(Cl)ccc1C	3%	-5%	-20%	19%	13
O=C(NCc1cccc(F)c1)c1cccc(NC(=O)c2nsc3ccccc23)c1	23µM*	.	.	23µM*	.
Cn1nc(CC(=O)NCc2ccc(F)cc2)c2ccccc2c1=O	18µM*	2%	-9%	13µM*	39
O=C(C[C@@H]1C/C=C\C[C@@H](NC(=O)OCC2c3ccccc3-c3ccccc32)C(=O)OC[C@@H](Cc2ccccc2)NC1=O)NCCO	9.2µM*	-2%	-2%	7.3µM*	34
